# Results taken from PMC7862700, “An all-to-all approach to the identification of sequence-specific readers for epigenetic DNA modifications on cytosine”.
# Columns and labels:
# Experiment in all cases: DAPPL (digital affinity profiling via proximity ligation, sequencing); 10 mM Tris-HCl pH 7.5, 50 mM NaCl, 1 mM DTT, 4% glycerol, room temperature, 30 min; GST-TFs on glutathione beads, 16-mer random dsDNA library, 0.1% formaldehyde crosslink after washing; high values mean tight binding
# FLI1 = target: T1, FLI1 (Homo sapiens, UniProt Q01543 1-452); conditions: protein: recombinant; tags: N-terminal GST; dsDNA, one strand shown
# T1 sequence: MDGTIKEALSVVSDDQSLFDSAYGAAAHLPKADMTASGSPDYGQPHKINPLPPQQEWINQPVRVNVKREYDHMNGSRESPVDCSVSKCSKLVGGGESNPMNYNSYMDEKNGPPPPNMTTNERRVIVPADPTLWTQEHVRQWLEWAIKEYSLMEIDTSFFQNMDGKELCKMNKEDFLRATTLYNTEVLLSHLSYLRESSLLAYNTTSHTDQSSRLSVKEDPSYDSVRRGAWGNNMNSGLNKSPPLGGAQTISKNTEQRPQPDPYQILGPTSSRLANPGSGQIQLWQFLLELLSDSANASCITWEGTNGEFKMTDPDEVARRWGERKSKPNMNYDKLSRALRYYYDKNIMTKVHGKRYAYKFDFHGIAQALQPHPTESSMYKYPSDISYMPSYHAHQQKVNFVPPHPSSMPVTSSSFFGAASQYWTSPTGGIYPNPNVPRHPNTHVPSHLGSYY
# Outline: (§1)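 In yeast, human transcription factors were expressed with a GST fusion, then pulled down on glutathione beads and given DNA barcodes. Pooled with a tag-only sample, they were exposed to 200 nmole of a 16-mer random double-stranded DNA library (Tris/NaCl/DTT/glycerol buffer, room temperature, 30 min), washed, crosslinked with 0.1% formaldehyde, proximity-ligated using BsaI/T4 ligase for 1 h at 37 °C, PCR-amplified and read on an Illumina NextSeq500. Each hexamer's frequency of reads for a factor, divided by the matching frequency for the tag-only sample, gives the binding signal.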
# ELK1 = target: T2, ELK1 (Homo sapiens, UniProt P19419 1-428); conditions: protein: recombinant; tags: N-terminal GST; dsDNA, one strand shown
# T2 sequence: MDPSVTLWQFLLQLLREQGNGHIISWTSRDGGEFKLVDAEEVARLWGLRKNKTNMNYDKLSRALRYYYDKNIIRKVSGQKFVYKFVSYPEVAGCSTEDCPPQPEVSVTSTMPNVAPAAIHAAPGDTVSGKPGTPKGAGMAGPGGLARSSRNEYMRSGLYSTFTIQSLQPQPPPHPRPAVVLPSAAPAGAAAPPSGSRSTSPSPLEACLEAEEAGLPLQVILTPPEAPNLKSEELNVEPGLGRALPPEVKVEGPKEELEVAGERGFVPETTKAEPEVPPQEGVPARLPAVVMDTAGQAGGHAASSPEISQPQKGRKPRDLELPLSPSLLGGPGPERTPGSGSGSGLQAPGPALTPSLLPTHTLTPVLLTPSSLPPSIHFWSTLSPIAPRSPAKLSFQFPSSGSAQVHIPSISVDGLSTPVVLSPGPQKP
# Outline: as §1
# GABPA = target: T3, GABPA (Homo sapiens, UniProt Q06546 1-454); conditions: protein: recombinant; tags: N-terminal GST; dsDNA, one strand shown
# T3 sequence: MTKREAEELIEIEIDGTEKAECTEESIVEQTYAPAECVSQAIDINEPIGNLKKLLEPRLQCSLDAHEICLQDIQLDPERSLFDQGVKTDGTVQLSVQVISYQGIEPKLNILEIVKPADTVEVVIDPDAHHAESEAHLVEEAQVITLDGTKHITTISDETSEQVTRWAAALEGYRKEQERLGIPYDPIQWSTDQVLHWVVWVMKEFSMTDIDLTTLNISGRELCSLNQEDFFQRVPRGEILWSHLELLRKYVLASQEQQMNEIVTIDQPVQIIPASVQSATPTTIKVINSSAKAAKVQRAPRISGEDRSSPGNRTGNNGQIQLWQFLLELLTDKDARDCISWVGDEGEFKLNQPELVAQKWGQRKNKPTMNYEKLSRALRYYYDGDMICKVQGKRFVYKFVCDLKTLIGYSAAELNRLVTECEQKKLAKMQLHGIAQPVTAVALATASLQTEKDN
# Outline: as §1
# ERG = target: T4, ERG (Homo sapiens, UniProt P11308 1-479); conditions: protein: recombinant; tags: N-terminal GST; dsDNA, one strand shown
# T4 sequence: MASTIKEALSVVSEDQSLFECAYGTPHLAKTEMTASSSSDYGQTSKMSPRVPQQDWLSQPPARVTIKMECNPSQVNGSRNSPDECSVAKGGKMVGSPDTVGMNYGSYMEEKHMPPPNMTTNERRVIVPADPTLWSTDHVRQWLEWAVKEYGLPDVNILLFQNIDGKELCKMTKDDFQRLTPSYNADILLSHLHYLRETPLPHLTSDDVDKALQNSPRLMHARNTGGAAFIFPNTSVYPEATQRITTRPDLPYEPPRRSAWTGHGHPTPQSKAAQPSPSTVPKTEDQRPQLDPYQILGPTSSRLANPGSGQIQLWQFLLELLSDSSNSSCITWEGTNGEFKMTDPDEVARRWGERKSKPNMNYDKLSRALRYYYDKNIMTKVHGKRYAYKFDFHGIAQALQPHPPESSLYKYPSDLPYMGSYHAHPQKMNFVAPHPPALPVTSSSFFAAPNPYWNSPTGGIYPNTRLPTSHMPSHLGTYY
# Outline: as §1
# ELF1 = ELF1 (Homo sapiens, UniProt P32519 1-619); conditions: protein: recombinant; tags: N-terminal GST; dsDNA, one strand shown
# Sequence of ELF1 (P32519 whole entry): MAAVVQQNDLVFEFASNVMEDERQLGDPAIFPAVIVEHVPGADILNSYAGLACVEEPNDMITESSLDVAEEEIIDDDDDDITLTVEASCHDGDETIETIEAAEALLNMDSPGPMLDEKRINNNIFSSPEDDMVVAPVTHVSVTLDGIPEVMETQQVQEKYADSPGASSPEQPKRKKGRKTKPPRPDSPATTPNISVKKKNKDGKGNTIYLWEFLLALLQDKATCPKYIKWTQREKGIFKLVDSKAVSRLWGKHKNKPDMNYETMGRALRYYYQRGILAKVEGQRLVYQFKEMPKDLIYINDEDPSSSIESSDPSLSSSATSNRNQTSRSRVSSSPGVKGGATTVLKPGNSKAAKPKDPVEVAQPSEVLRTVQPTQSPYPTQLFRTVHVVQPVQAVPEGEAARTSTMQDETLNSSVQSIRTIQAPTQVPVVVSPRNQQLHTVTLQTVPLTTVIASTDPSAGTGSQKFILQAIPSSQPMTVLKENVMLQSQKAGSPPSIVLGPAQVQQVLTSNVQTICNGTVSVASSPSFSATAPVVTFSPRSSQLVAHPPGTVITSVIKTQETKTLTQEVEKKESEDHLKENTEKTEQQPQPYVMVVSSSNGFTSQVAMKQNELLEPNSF
# Outline: as §1
# EHF = target: T5, EHF (Homo sapiens, UniProt Q9NZC4 1-300); conditions: protein: recombinant; tags: N-terminal GST; dsDNA, one strand shown
# T5 sequence: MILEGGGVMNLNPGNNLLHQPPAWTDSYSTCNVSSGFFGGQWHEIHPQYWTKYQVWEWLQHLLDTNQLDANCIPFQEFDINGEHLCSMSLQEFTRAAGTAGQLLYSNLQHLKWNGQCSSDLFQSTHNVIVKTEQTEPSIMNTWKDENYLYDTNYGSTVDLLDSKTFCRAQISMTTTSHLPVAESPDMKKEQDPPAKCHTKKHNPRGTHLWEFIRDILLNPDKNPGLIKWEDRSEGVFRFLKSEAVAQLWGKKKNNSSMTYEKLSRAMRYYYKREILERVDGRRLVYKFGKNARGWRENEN
# Outline: as §1
# SPI1 = SPI1 (Homo sapiens, UniProt P17947 1-270); conditions: protein: recombinant; tags: N-terminal GST; dsDNA, one strand shown
# Outline: as §1
# SPIB = SPIB (Homo sapiens, UniProt Q01892 1-262); conditions: protein: recombinant; tags: N-terminal GST; dsDNA, one strand shown
# Sequence of SPIB (Q01892 whole entry): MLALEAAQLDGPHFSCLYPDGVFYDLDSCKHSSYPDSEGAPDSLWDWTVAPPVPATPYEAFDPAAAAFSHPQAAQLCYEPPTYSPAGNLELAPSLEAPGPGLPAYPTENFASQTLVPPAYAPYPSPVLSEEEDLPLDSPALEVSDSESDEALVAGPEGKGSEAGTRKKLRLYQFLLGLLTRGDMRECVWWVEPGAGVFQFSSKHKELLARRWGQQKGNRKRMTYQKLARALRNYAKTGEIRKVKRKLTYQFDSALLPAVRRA
# Outline: as §1
# ELK3 = target: T6, ELK3 (Homo sapiens, UniProt P41970 1-407); conditions: protein: recombinant; tags: N-terminal GST; dsDNA, one strand shown
# T6 sequence: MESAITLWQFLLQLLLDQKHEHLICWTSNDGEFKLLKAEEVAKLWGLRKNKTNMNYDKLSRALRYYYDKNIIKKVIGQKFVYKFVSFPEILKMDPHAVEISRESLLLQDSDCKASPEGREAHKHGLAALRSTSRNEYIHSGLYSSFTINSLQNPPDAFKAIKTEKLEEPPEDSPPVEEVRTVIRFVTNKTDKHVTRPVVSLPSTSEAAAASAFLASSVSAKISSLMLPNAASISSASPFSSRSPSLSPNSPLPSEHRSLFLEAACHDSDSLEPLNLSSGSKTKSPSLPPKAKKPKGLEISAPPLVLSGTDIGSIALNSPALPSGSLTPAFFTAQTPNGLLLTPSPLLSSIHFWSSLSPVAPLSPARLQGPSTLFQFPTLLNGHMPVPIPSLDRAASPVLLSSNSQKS
# Outline: as §1
# FEV = target: T7, FEV (Homo sapiens, UniProt Q99581 1-238); conditions: protein: recombinant; tags: N-terminal GST; dsDNA, one strand shown
# T7 sequence: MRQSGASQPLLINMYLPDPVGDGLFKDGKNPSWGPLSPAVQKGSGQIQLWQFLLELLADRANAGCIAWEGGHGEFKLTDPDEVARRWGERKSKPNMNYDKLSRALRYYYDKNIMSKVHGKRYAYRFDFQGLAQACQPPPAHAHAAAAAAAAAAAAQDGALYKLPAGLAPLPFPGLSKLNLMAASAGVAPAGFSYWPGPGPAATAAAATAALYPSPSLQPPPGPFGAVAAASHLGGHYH
# Outline: as §1
# ETV5 = ETV5 (Homo sapiens, UniProt P41161 1-510); conditions: protein: recombinant; tags: N-terminal GST; dsDNA, one strand shown
# Sequence of ETV5 (P41161 whole entry): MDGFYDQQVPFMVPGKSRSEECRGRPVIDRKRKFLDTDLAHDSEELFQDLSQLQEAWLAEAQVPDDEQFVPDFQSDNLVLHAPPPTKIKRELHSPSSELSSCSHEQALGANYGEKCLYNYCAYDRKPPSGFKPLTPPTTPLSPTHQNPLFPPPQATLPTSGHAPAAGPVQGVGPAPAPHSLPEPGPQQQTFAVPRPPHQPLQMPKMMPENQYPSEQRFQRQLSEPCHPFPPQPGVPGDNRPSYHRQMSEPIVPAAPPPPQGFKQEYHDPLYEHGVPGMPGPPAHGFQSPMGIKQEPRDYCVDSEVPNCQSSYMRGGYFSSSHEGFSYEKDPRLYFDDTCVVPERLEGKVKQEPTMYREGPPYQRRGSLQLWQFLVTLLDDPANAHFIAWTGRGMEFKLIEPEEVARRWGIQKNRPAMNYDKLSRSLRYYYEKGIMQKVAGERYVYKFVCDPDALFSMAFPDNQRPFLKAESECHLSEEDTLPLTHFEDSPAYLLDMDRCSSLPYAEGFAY
# Outline: as §1
# HSF1 = HSF1 (Homo sapiens, UniProt Q00613 1-529); conditions: protein: recombinant; tags: N-terminal GST; chain copies: 3; dsDNA, one strand shown
# Sequence of HSF1 (Q00613 whole entry): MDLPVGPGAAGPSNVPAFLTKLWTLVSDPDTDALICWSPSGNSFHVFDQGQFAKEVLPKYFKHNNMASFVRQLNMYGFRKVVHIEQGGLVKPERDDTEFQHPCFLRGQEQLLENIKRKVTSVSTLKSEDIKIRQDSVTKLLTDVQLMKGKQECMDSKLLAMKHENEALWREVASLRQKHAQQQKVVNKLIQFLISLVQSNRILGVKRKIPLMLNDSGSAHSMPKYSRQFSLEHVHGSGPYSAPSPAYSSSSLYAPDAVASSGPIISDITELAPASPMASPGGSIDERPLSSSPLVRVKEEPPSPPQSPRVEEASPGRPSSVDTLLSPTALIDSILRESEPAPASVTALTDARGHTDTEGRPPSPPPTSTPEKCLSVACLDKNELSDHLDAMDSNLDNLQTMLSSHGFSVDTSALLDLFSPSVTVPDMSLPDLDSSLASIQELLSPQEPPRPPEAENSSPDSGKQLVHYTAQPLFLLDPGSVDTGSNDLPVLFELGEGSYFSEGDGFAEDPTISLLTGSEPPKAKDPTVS
# Outline: as §1
# SPIC = target: T8, SPIC (Homo sapiens, UniProt Q8N5J4 1-248); conditions: protein: recombinant; tags: N-terminal GST; dsDNA, one strand shown
# T8 sequence: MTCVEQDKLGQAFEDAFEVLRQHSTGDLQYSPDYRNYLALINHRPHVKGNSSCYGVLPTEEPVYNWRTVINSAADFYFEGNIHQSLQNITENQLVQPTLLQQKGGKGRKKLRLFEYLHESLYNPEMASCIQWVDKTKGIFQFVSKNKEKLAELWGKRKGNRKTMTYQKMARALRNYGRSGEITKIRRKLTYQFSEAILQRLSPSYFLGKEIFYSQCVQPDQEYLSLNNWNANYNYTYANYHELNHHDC
# Outline: as §1
# ELF4 = ELF4 (Homo sapiens, UniProt Q99607 1-663); conditions: protein: recombinant; tags: N-terminal GST; dsDNA, one strand shown
# Sequence of ELF4 (Q99607 whole entry): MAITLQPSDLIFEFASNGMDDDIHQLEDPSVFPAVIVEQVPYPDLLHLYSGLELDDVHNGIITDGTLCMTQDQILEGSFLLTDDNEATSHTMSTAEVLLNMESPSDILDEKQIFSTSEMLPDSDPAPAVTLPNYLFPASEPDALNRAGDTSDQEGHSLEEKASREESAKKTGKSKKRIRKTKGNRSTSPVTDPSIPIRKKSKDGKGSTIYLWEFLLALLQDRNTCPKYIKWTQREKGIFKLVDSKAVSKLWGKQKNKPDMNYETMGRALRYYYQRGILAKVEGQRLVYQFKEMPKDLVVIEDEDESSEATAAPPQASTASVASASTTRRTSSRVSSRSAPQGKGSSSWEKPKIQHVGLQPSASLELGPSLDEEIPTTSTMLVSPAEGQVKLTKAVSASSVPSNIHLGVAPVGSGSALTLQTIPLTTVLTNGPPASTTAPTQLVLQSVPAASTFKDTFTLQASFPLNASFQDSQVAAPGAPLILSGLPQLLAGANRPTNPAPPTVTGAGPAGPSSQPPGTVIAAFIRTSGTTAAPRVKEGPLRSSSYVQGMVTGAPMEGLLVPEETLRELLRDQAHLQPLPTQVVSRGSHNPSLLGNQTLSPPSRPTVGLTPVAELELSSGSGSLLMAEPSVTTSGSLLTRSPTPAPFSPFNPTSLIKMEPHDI
# Outline: as §1
# ELK4 = target: T9, ELK4 (Homo sapiens, UniProt P28324-2 1-405); conditions: protein: recombinant; tags: N-terminal GST; dsDNA, one strand shown
# T9 sequence: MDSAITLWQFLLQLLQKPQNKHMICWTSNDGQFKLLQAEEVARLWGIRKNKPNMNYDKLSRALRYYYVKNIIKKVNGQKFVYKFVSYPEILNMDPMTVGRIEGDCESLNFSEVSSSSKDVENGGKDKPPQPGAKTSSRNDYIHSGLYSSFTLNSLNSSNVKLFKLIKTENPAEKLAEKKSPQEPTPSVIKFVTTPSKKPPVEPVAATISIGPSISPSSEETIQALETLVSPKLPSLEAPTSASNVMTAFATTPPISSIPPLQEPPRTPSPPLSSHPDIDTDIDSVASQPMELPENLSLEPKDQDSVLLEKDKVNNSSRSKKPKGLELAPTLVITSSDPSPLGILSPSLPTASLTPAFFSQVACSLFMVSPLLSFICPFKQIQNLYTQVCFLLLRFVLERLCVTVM
# Outline: as §1
# ETV2 = target: T10, ETV2 (Homo sapiens, UniProt O00321 1-342); conditions: protein: recombinant; tags: N-terminal GST; dsDNA, one strand shown
# T10 sequence: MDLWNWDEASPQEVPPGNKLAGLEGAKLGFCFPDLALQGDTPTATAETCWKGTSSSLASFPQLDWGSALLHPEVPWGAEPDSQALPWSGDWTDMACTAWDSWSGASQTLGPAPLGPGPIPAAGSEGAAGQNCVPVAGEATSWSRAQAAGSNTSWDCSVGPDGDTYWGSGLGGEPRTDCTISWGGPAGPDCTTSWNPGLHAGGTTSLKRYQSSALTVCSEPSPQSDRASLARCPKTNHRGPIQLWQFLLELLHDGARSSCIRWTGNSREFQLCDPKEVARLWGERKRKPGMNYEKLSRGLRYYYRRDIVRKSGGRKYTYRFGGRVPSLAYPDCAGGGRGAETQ
# Outline: as §1
# ELF3 = target: T11, ELF3 (Homo sapiens, UniProt P78545 1-371); conditions: protein: recombinant; tags: N-terminal GST; dsDNA, one strand shown
# T11 sequence: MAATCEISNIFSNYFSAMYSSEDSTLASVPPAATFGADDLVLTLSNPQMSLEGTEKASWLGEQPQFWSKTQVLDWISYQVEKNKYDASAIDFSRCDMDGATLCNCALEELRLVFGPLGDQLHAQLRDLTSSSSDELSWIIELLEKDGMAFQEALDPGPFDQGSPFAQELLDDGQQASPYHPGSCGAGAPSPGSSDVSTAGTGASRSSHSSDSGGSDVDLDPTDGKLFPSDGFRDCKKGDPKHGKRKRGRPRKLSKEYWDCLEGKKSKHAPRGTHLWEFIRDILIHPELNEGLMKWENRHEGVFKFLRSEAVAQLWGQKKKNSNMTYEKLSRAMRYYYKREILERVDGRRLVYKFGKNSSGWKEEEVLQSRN
# Outline: as §1
# ETV1 = ETV1 (Homo sapiens, UniProt P50549 1-477); conditions: protein: recombinant; tags: N-terminal GST; dsDNA, one strand shown
# Sequence of ETV1 (P50549 whole entry): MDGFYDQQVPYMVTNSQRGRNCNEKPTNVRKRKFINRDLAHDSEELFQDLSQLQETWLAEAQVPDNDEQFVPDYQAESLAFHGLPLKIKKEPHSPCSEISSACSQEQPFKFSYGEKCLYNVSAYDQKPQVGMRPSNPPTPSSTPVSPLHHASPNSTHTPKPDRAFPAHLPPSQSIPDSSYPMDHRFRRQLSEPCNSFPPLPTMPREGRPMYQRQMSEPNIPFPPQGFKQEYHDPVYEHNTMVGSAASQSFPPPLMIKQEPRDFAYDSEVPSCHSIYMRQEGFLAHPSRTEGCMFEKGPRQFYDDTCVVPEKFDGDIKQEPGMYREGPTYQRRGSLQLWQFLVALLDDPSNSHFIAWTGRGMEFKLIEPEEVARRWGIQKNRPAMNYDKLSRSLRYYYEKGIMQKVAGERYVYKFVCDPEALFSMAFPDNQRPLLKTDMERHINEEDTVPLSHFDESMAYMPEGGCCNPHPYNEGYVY
# Outline: as §1
sequence,measurement,setting,value
CTGAAG,binding signal,FLI1,"1.02 fold enrichment (6-mer frequency, TF over GST control)"
same,binding signal,ELK1,"1.14 fold enrichment (6-mer frequency, TF over GST control)"
same,binding signal,GABPA,"1.11 fold enrichment (6-mer frequency, TF over GST control)"
same,binding signal,ERG,"1.08 fold enrichment (6-mer frequency, TF over GST control)"
same,binding signal,ELF1,"1.11 fold enrichment (6-mer frequency, TF over GST control)"
same,binding signal,EHF,"1.02 fold enrichment (6-mer frequency, TF over GST control)"
same,binding signal,SPI1,"1.05 fold enrichment (6-mer frequency, TF over GST control)"
same,binding signal,SPIB,"1.04 fold enrichment (6-mer frequency, TF over GST control)"
same,binding signal,ELK3,"1.01 fold enrichment (6-mer frequency, TF over GST control)"
same,binding signal,FEV,"1.05 fold enrichment (6-mer frequency, TF over GST control)"
same,binding signal,ETV5,"1.06 fold enrichment (6-mer frequency, TF over GST control)"
same,binding signal,HSF1,"1.11 fold enrichment (6-mer frequency, TF over GST control)"
same,binding signal,SPIC,"1.01 fold enrichment (6-mer frequency, TF over GST control)"
same,binding signal,ELF4,"1.11 fold enrichment (6-mer frequency, TF over GST control)"
same,binding signal,ELK4,"1.05 fold enrichment (6-mer frequency, TF over GST control)"
same,binding signal,ETV2,"1.09 fold enrichment (6-mer frequency, TF over GST control)"
same,binding signal,ELF3,"1.18 fold enrichment (6-mer frequency, TF over GST control)"
same,binding signal,ETV1,"1.08 fold enrichment (6-mer frequency, TF over GST control)"
